The record followed here is PubChem BioAssay.

Structures are written as SMILES. Activity calls are given as the source filed them.

A short description of assay [1]: anti-His antibody binders, primary screen, artefact control for SMM control protein annotation, biochemical, small-molecule microarray, 635 nm fluorescence (AID 1128).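 Further: score merges feature fluorescence with signal-to-noise for each printed compound spot.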 To be noted: anti-His Alexa647 antibody binding, higher = more signal.
Assay [2] concerns Human papillomavirus type 1a E7 protein (residues 1-88). Kind of assay: HPV1a E7 small-molecule binders, primary screen, biochemical, small-molecule microarray, residues 1-88, 635 nm (AID 1129). Particulars: small-molecule microarray binding, fluorescence 635 nm; higher = more signal.
Assay [3] addresses Focal adhesion kinase 1 (Homo sapiens) (UniProt Q05397). Kind of assay: small-molecule microarray binders of FAK, primary screen, biochemical, 635/667 nm fluorescence, BSA, DTT (AID 1130).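 Further: composite of spot emission at 667 nm and signal to noise over triplicate slides.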 To be noted: PTK2 binding, 635 nm fluorescence, higher = more signal.
For assay [4], the system named is Fibrinogen (Alexa647-labelled). Put plainly: fibrinogen binders on compound microarrays, profiling panel, artefact control for SMM control-protein annotation, biochemical, small-molecule microarray, 635/667 nm fluorescence (AID 1131).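 Further: z-score merges 667 nm fluorescence with per-spot signal-to-noise over triplicate slides.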 Particulars: fibrinogen-A647 binding fluorescence, higher = more signal.
Assay [5] addresses Follistatin (Homo sapiens) (UniProt P19883). Kind of assay: follistatin binders on small-molecule microarrays, primary screen, biochemical, small-molecule microarray, 635/667 nm fluorescence (AID 1132). Particulars: FST binding, 635 nm fluorescence, higher = more signal.
The target in assay [6] is Fibroblast growth factor 2 (Homo sapiens) (UniProt P09038). Kind of assay: FGF2 binders on small-molecule microarrays, primary screen, biochemical, small-molecule microarray, 635/667 nm fluorescence (AID 1133). To be noted: small-molecule microarray binding, FGF2, fluorescence 635/667; higher = more signal.
Assay [7] in a line: mitochondrial membrane potential change in A549 cells, profiling panel, cell-based, JC-1 fluorescence, basal, 24 h, 100 nL (AID 1138).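 Further: A549 lung adenocarcinoma cells under basal conditions with no added stimulus; test concentration not given here.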 To be noted: higher = more signal.
Assay [8] concerns Lefty1. Kind of assay: Lefty1 binders on small-molecule microarrays, primary screen, biochemical, small-molecule microarray, 635/667 nm fluorescence (AID 1139). To be noted: small-molecule microarray binding, fluorescence 635/667; higher = more signal.
The subject of assay [9] is wheat germ agglutinin (Triticum aestivum), Alexa647-labelled. Put plainly: wheat germ agglutinin binders on compound microarrays, profiling panel, artefact control for SMM control-protein annotation, biochemical, small-molecule microarray, 635/667 nm fluorescence (AID 1140).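 Further: score merges 667 nm feature emission with signal to noise over triplicate slides.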 To be noted: WGA-A647 binding, 635 nm fluorescence, higher = more signal.
Assay [10] has as its target Luciferin 4-monooxygenase (Photinus pyralis) (UniProt P08659). Put plainly: firefly luciferase enzyme inhibitors, primary screen, biochemical, luminescence, purified enzyme, 2006 set (AID 1141).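 Further: cell-free assay with purified firefly luciferase at 100 ng per well in PBS; test concentration not given here.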 To be noted: SteadyGlo luminescence, 30 min, higher = more signal, called active from +8 up or from −8 down.

Focal adhesion kinase 1 (Homo sapiens), sequence (Q05397 whole entry, looked up): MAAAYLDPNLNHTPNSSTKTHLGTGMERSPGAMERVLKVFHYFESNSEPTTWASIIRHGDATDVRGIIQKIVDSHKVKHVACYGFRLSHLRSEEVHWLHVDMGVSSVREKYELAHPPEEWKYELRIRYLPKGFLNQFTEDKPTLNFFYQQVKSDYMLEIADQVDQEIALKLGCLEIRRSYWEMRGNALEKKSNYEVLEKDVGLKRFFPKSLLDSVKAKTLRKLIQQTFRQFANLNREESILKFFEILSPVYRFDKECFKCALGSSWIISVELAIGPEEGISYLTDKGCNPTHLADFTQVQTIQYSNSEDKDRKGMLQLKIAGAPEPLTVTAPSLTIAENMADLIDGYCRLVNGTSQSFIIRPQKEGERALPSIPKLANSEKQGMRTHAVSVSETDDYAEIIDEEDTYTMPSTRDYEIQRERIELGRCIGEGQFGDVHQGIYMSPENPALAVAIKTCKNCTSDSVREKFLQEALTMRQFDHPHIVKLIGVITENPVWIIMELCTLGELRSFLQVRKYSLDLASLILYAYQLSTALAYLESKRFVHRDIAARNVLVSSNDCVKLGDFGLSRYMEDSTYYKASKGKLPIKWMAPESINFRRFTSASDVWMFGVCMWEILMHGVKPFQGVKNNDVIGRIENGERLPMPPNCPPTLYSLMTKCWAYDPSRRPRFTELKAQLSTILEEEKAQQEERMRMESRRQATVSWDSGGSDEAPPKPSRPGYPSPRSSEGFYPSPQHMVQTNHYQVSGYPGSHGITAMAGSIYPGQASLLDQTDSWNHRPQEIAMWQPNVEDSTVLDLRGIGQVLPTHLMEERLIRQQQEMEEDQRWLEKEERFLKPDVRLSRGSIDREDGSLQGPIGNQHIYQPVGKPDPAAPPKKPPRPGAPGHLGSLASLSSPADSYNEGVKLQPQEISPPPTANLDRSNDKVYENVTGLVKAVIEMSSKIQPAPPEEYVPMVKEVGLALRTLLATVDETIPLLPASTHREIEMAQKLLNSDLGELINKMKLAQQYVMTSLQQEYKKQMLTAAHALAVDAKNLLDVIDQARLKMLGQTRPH
Luciferin 4-monooxygenase (Photinus pyralis), sequence (P08659 whole entry, looked up): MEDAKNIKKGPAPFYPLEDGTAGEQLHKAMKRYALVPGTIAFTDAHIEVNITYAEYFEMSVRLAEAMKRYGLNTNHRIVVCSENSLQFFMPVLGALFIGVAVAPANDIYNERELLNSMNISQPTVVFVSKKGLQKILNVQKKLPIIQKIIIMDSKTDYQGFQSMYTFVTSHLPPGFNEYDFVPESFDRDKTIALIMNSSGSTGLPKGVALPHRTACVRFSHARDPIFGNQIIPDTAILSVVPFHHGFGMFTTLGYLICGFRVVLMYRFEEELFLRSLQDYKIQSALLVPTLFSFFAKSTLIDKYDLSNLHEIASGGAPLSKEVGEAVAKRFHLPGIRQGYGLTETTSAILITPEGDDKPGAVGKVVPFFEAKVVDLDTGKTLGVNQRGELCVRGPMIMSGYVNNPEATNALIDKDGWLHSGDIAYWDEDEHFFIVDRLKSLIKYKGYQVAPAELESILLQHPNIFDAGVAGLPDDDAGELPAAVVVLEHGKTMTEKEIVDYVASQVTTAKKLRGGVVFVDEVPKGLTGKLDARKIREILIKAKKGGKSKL
Fibroblast growth factor 2 (Homo sapiens), sequence (P09038 whole entry, looked up): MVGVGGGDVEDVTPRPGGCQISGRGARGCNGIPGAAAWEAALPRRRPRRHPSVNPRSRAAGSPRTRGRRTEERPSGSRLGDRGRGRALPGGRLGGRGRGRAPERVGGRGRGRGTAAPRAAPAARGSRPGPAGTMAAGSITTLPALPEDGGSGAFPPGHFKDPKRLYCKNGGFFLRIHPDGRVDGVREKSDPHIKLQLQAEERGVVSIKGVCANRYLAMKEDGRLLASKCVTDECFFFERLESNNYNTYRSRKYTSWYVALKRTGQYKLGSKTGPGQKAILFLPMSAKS
Follistatin (Homo sapiens), sequence (P19883 whole entry, looked up): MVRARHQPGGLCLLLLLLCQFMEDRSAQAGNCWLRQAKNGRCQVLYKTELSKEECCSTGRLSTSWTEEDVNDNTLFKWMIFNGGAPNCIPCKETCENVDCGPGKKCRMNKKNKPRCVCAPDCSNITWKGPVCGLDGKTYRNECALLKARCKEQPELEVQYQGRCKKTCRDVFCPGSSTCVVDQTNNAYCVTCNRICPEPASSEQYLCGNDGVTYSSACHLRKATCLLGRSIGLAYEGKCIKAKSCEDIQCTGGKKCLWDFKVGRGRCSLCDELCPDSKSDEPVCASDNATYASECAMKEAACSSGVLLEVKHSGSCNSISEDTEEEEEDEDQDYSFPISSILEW

Turning to `COC(=O)C(CC#Cc1ccc2c(c1)[C@]1(C(=O)N2)[C@H](C(=O)N2CCc3cc(OC)c(OC)cc3C2)[C@H]2C(=O)O[C@H](c3ccccc3)[C@H](c3ccccc3)N2[C@@H]1c1ccc(OCCO)cc1)C(=O)OC`, the composite z-score in assay [1] stood at 1.47; in assay [2] it was 1.19; in [3] it was 0.344; in assay [4] it was 0.99; in [5], 1.01; in assay [6] it was 1.71. The results for the composite z-score in assay [8] and in assay [9] were 0.928 and 1.23, respectively. Further, the z-score was -1.29 in [7] and -1.9 (inactive) in [10].
On to `O=C1OCC=C[C@H]2OC34C=CCN(CCN5CCOCC5)C(=O)[C@H]3N(CCCCCO)C(=O)[C@@H]4[C@@H]12` (stereo not given in full), for which the composite z-score in assay [1] was 2.23; in assay [2] it was -0.277; in assay [3] it was 0.311; in [4], -0.155; in assay [5], -0.307; in [6] it was -0.12. Also, the composite z-score was -0.0262 in [8] and 0.28 in assay [9]. Further, the z-score in assay [7] was -0.829; in assay [10], -0.346 (inactive).
Turning to `O=C1N(CCS(=O)(=O)c2ccccc2)c2ccccc2[C@H]2OC(c3ccc(OCCCO)cc3)=N[C@@]12CCS(=O)(=O)c1ccccc1`, the composite z-score in assay [1] came to 3.19; in assay [2] it was 1.21; in assay [3] it was 0.634; in [4], 0.943; in assay [5], 1.42; in assay [6], 1.74. For the same compound, the composite z-score amounted to 0.589 in assay [8] and 0.816 in [9]. Further, the z-score in assay [7] was -1.23; in assay [10], -3.3 (inactive).
For `C=CCN1C(=O)[C@@]2(O[C@@H](CCO)[C@H]([Si](C)(C)c3ccc(OC)cc3)[C@H]2C)c2cc(NC(=O)[C@H](C)O)ccc21`, the composite z-score in [1] was 2.01; in assay [2], 1.19; in assay [3], 1.38; in assay [4], 0.114; in assay [5], 0.346; in [6], 0.0211. The composite z-score was 0.582 in [8] and 0.98 in assay [9]. The z-score in [7] was 2.74; in [10], -0.676 (inactive).
In the case of `[N-]=[N+]=NCc1ccccc1C[C@]1(C(=O)NCCN2CCOCC2)COC(c2ccc(OCCCO)cc2)=N1`, the composite z-score in assay [1] turned out to be 0.293; in assay [2], 1.24; in assay [3], 0.815; in assay [4] it was 1.02; in assay [5], 0.953; in [6] it was 0.152. In addition, the composite z-score in assay [8] was determined as 0.346; in assay [9] it was 0.783. The z-score is 1.88 in assay [7] and -0.851 (inactive) in assay [10].
On to `CC(C)(C)OC(=O)CC[C@@]1(C(=O)N2CCCCC2)N=C(c2ccc(OCCCO)cc2)O[C@@H]1c1ccccc1CN=[N+]=[N-]`, for which the composite z-score came out at 3.24 in assay [1]; 1.21 in [2]; 1.26 in assay [3]; 1.03 in assay [4]; 1.04 in assay [5]; 0.0627 in assay [6]. The values for the composite z-score in assay [8] and in assay [9] were 0.0215 and 1.35, respectively. For the same compound, the z-score in assay [7] is 1.58; in assay [10], -0.931 (inactive).
Take `CCOC(=O)C[C@H]1[C@H](OC(=O)c2ccc(C(=O)c3ccccc3)cc2)[C@@H](NC(=O)C2CCCCC2)c2cc(OCCCO)ccc2N1C(=O)Cc1ccc(OC)cc1`: the composite z-score in assay [1] was 0.027; in [2], 0.785; in assay [3] it was 0.494; in assay [4], 0.441; in [5], 0.432; in assay [6], 0.0799. The composite z-score worked out at 0.942 in assay [8] and 0.221 in assay [9]. The z-score in assay [7] was 1.36; in assay [10], 0.13 (inactive).
Turning to `COCCCNC(=O)[C@@H]1c2ccccc2C(=O)N(Cc2cc(F)cc(C(F)(F)F)c2)[C@H]1c1ccc(CO)cc1`, the composite z-score in assay [1] was -0.669; in [2] it was -1.06; in assay [3], -0.751; in [4] it was -1.81; in [5] it was -0.252; in [6], -0.94. The values for the composite z-score in [8] and in assay [9] were -0.584 and 0.373, respectively. The z-score in assay [7] was 0.261; in [10], -0.646 (inactive).
Take `COc1ccccc1CN1C(=O)c2ccccc2[C@@]2(Cc3ccccc3N(C3CC3)C2=O)[C@@H]1c1ccc(CO)cc1`: the composite z-score in assay [1] is 0.131; in [2], -1.12; in assay [3] it was -0.175; in assay [4] it was -0.248; in [5] it was 0.253; in [6] it was -1.17. Also, the composite z-score in assay [8] was -0.154; in [9], -0.0487. Moreover, the z-score in assay [7] is 0.111; in [10] it was -0.379 (inactive).
On to `CC(C)(C)OC(=O)CC[C@@]1(C(=O)N2CCCCC2)N=C(c2ccc(OCCCO)cc2)O[C@@H]1c1ccccc1N=[N+]=[N-]`, for which the composite z-score in assay [1] turned out to be 2.83; in assay [2], 1.27; in [3] it was 1.7; in [4] it was 0.99; in assay [5], 1.26; in assay [6], 0.722. For the same compound, the composite z-score stood at 0.0141 in assay [8] and 1.25 in assay [9]. The z-score is 1.95 in assay [7] and -11.7 (active) in [10].
With `C=CC[C@@]1(C(=O)NCC(O)CO)N=C(c2ccc(OCCCO)cc2)O[C@@H]1c1ccccc1` (stereo not given in full), the composite z-score came out at 1.98 in assay [1]; 0.932 in assay [2]; 0.307 in assay [3]; 0.543 in assay [4]; 1.44 in assay [5]; 1.02 in assay [6]. The composite z-score in [8] came out at 0.0457; in assay [9], 1.27. Also, the z-score is 1.01 in assay [7] and -1.31 (inactive) in [10].
Consider `CO[C@H]1O[C@H](CO)[C@@H](OC(=O)c2ccc(Br)cc2)[C@@H]2OC(=O)[C@H](Cc3cccc(Br)c3)C/C=C/C[C@@H](Cc3cccc(Br)c3)C(=O)O[C@@H]12`, for which the composite z-score in assay [1] stood at 1.58; in [2], 1.05; in assay [3] it was 0.214; in assay [4], 0.647; in assay [5], 1.02; in assay [6], 0.897. The composite z-score in [8] came out at 0.442; in assay [9], 0.31. Moreover, the z-score in [7] was 1.02; in [10], 0.0021 (inactive).
Consider `COCCOC(=O)N1C(=O)[C@@]2(c3cc(C#CCCO)ccc31)[C@H](C(=O)N1CCc3cc(OC)c(OC)cc3C1)[C@H]1C(=O)O[C@H](c3ccccc3)[C@H](c3ccccc3)N1[C@@H]2c1ccc(OCCO)cc1`, for which the composite z-score in [1] is 0.768; in assay [2] it was 1.08; in [3], 0.148; in [4], 0.786; in assay [5], 1.27; in assay [6], 1.29. For the same compound, the composite z-score in assay [8] was 1.11; in assay [9], 0.774. Further, the figures for the z-score in assay [7] and in [10] were -0.236 and -2.83 (inactive), respectively.
For the compound `CN(C)CCCCNC(=O)[C@H]1C[C@H]2C(=O)N[C@@H](CCCC[N+](C)(C)C)C(=O)N2[C@H]1c1cccc(OCCO)c1`, the composite z-score in assay [1] stood at 1.06; in assay [2], 0.809; in assay [3] it was 0.373; in assay [4] it was 0.54; in assay [5], 1.35; in assay [6], 1.67. In addition, the composite z-score in assay [8] was 1.35; in [9], 0.115. In addition, the z-score was -0.312 in assay [7] and 0.53 (inactive) in [10].
On to `Cc1ccc(S[C@]2(C(=O)NCc3ccccc3)CC(=O)N(C3Cc4ccccc4C3)[C@@H]2c2ccc(CO)cc2I)cc1`, for which the composite z-score in assay [1] is -1.12; in [2] it was -0.621; in [3] it was -0.17; in [4] it was -0.151; in assay [5], -0.328; in [6], -0.244. Besides, the composite z-score in assay [8] is -0.582; in assay [9], 0.146. Also, the z-score was 1.24 in [7] and -1.26 (inactive) in assay [10].
Take `COC(=O)[C@@]1(Cc2ccc(OC)cc2)[C@H]2c3cc(C(=O)N(C)C)n(Cc4cc(F)c(F)c(F)c4)c3C[C@H]2CN1C(=O)c1ccccc1`: the composite z-score in assay [1] is 1; in [2] it was 1.21; in assay [3], 1.86; in assay [4], 1.01; in assay [5] it was 0.761; in assay [6] it was -0.965. Besides, the composite z-score in [8] was 0.0601; in assay [9], 0.952. Further, the z-score in assay [7] is -0.787; in assay [10], 1.07 (inactive).
